Records with an inconclusive call do not appear. Calls of active or inactive are those of the source. Calls follow the shape of the dose curve; as a rule, active = well fitted inhibition curve with a large enough effect; inconclusive = small, poorly fitted or top-dose-only effect; inactive = flat fitted curve, though single readings scatter.
% is scaled to controls: 0 for no effect and ±100 for the full control effect.

This assay deals with Calcium and integrin-binding protein 1 (Homo sapiens) (UniProt Q99828). Description: Primary qHTS for Identification of Calcium Integrin Binding Protein 1 (CIB1) Competitor (AID 1508620). Also: top concentration of the series differs between compounds. Conditions: CIB1-GST / FITC-alphaIIb peptide fluorescence polarization; series mostly up to 114 µM; activity change, negative = inhibition: at the top concentration. A digest of the protocol: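 Fluorescence polarization competition: GST-tagged CIB1 (1 uM final) preincubated with compound 15 min at room temperature, then FITC-labelled alphaIIb peptide (100 nM final) added. After 15 min at room temperature, polarization read at Ex 480/Em 540.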
Calcium and integrin-binding protein 1 (Homo sapiens), sequence (Q99828 whole entry, looked up): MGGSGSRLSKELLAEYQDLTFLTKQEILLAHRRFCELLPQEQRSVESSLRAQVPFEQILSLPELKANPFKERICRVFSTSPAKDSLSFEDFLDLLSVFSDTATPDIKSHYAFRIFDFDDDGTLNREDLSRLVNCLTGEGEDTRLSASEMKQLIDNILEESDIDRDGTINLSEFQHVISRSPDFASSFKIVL
Background: In qHTS, concentration-response curves come from the screen itself.
`COC(=O)C12CCC(C)C(C)C1C1=CCC3C4(C)CCC(OC(C)=O)C(C)(C)C4CCC3(C)C1(C)CC2` (centres undefined): the “activity change, negative = inhibition” value was 2% [at 57.7 µM] (inactive).
`C[C@@H]1CC[C@]2(C(=O)O[C@@H]3O[C@H](CO)[C@@H](O)[C@H](O)[C@H]3O)CC[C@]3(C)C(=CCC4[C@@]5(C)C[C@@H](O)[C@H](O)[C@](C)(C(=O)O)C5CC[C@]43C)[C@@H]2[C@]1(C)O` (some centres undefined): the “activity change, negative = inhibition” value is -1.39% [at 30.2 µM] (inactive).
`c1ccc(N2CCN(CCc3nn[nH]n3)CC2)cc1`: the “activity change, negative = inhibition” value is 2.95% (inactive).
With `COc1c(Nc2ncc(Cl)c(N[C@H]3[C@@H](C(N)=O)[C@@H]4C=C[C@H]3C4)n2)ccc2c1CC[C@@H](N1CCOCC1)CC2`, the “activity change, negative = inhibition” value was -4.37% (inactive).

For the origin of these results see PubChem BioAssay (NCATS).
